# Source: PubChem BioAssay AID652010 (The Scripps Research Institute Molecular Screening Center, 2013)
# In all, about 370,000 compounds went through this assay and about 4,100 (1.1%) were called active.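 Rule for the calls: active = inhibition above the mean over all tested compounds plus 3 SD (cut at about 3.6% in these data); inactive = the rest.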 What follows is part of a selection rich in actives, with near analogues and random picks from the rest.
# Experiment: DAX1 (NR0B1) inhibitors on StAR promoter, primary screen, cell-based, luminescence, SF-1 (NR5A1), full-length DAX-1 (AID 652010);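 note: 0% = DAX-1 cells with DMSO and 100% = cells lacking DAX-1 with DMSO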
# Conditions: HEK293T StAR-luciferase reporter, SF-1/DAX-1 repression relief; at 6.8 µM; stronger effect = higher value
row,Compound,inhibition
1,CCOc1ccc2cc(C#N)c(SCC(=O)OC)nc2c1,3.71% (active)
2,COc1ccc(C2CC(=O)C=C(NCC3CCCO3)C2)cc1 (configuration not stated),-0.07% (inactive)
3,COc1cc(SC)ccc1C(=O)Nc1nc(C)cs1,-3.74% (inactive)
4,Cc1ccc(/C=C2\CCn3c2nc2cc(C(=O)O)ccc2c3=O)c(C)c1,-0.46% (inactive)
5,C/C(=N\NC(=O)c1ccccc1F)c1ccccn1,6.14% (active)
6,CC1(C)OC(=O)C2=C(CC(CCc3ccccc3)OC2c2ccc(Cl)cc2)O1 (configuration not stated),-1.2% (inactive)
7,Cc1ccc(C(=O)O/N=C(\N)c2ccccn2)cc1Cl,1.79% (inactive)
8,Cc1ccc(-n2c(SCC(=O)Nc3cccc4ccccc34)nnc2-c2ccco2)cc1,-1.09% (inactive)
9,COc1ccc(C(=O)CSc2nnc(NC(=O)C3CC(=O)N(c4cccc(OC)c4)C3)s2)cc1 (configuration not stated),-0.22% (inactive)
10,C=CCN1[C@H](CC(C)C)COc2cccc(N3CCCC3)c2S1(=O)=O,-1.88% (inactive)
11,COc1cc(SC)ccc1C(=O)Nc1cc(C)ccn1,4.19% (active)
12,Nc1nc2cc(Cl)ccc2n1N,0.18% (inactive)
13,COc1cccc(NC(=O)C/C(C)=N/NC(=O)C2CCCCC2)c1,-0.19% (inactive)
14,COc1cccc(N2CCN(CC(=O)N(C)Cc3ccc(F)cc3)CC2)c1,-0.23% (inactive)
15,Cc1ccc2nc(-c3ccc(NC(=O)CN(C)S(=O)(=O)c4ccccc4)cc3)sc2c1,3.65% (active)
16,Cc1ccccc1CN1CCCCC(NC(=O)Nc2ccccc2F)C1=O (configuration not stated),-2.67% (inactive)
17,Fc1ccccc1/C=N/Nc1cc(N2CCCCC2)ncn1,3.71% (active)
18,CC(OC(=O)CNC(=O)c1ccco1)C(=O)Nc1ccc(Cl)cn1 (configuration not stated),-0.16% (inactive)
19,C[C@@H](NC(=O)c1ccccc1OCC(=O)Nc1ccc(I)cc1)C(=O)N(C)Cc1ccccc1,-1.33% (inactive)
20,CCOc1cc(C(=S)N2CCOCC2)ccc1OS(=O)(=O)c1ccc(Br)cc1,0.06% (inactive)
21,O=C(NCCc1c[nH]c2ccccc12)OCc1cn(-c2c(F)cccc2F)nn1,-0.6% (inactive)
22,Cc1c(C=O)c2ccccc2n1CC(=O)O,3.62% (active)
23,COC(=O)C(C(=O)OC)c1ccccc1NS(=O)(=O)c1cccc2ccccc12,0.06% (inactive)

row,Compound,inhibition
1,Cc1[nH]nc(-c2ccc(OCc3cnn(-c4ccccc4)c3)cc2O)c1Oc1ccc(Cl)cc1,-0.45% (inactive)
2,CC(=O)Nc1cccc(C(=O)OCC(=O)c2ccc3c(c2)OCO3)c1,13.7% (active)
3,COc1ccc(S(=O)(=O)NCC(=O)NC2CC2)cc1OC,-0.86% (inactive)
4,Cc1ccc(C(=O)N(Cc2ccccn2)CC2CCCO2)cc1 (configuration not stated),0.03% (inactive)
5,Cc1ccsc1C(=O)NCCc1ccco1,4.3% (active)
6,O=C(Oc1ccc(-c2nnco2)cc1)c1ccc(F)c(S(=O)(=O)N2CCOCC2)c1,-0.14% (inactive)
7,CCOc1ccc(S(=O)(=O)Nc2cccc(C(=O)NCC3(N4CCCCC4)CCCCC3)c2)cc1,6.71% (active)
8,CC(=O)NC1(c2ccc(F)cc2)CCN(C(=O)c2c(F)cccc2F)CC1,-0.58% (inactive)
9,CC(=O)Nc1cccc(C(=O)OCN2C(=O)c3ccccc3C2=O)c1,1.3% (inactive)
10,O=C1c2ccccc2C(c2nc3ccccc3[nH]2)N1c1ccccc1 (configuration not stated),-1.53% (inactive)
11,Cc1ccnc(NC(=O)Cn2ccc([N+](=O)[O-])n2)c1,0.11% (inactive)
12,COc1cc(OC)cc(-c2cc3ccc(F)cc3cn2)c1,1.37% (inactive)
13,Cc1cc(NC(=O)COc2ccccc2C#N)no1,4.34% (active)
14,CC[C@]12c3[nH]c4cc(CCC(=O)N(C)C)ccc4c3CCN1C(=O)[C@@H](CC(=O)NCc1ccco1)C[C@@H]2C(=O)N1CCN(C(=O)c2ccco2)CC1,0.22% (inactive)
15,O=C(CCS(=O)(=O)c1cccc2nsnc12)N1CCN(c2ccccc2F)CC1,0.3% (inactive)
16,O=C1Nc2ccccc2C1=NN=Cc1ccco1,-1.23% (inactive)
17,COc1cccc(CNC(=O)C2CCCN(c3nc4ccccc4o3)C2)c1OC (configuration not stated),-1.08% (inactive)
18,CN(C)CC(=O)N[C@@H]1C[C@@H]2O[C@H](CO)CC[C@@H]2O[C@@H]1CCc1ccc(C#Cc2ccccc2)cc1,-1.24% (inactive)
19,Cn1cccc1C(=O)OCC(=O)NCCc1ccccc1,0.5% (inactive)
20,COc1ccc(OCc2cc(C(=O)NCC3(C)COC3)no2)c(Cl)c1,-0.13% (inactive)
21,CCOC(=O)[C@]12CCCCC/C=C\1N(Cc1ccc(OC)cc1)C(=O)[C@H]2CC(=O)N1CCOCC1,-0.42% (inactive)
22,COc1ccc(C(=O)NCCSc2ccccc2C)cc1,2.33% (inactive)
23,COc1ccc(CSc2nnc(-c3cccc(C)c3)n2C)cc1,-0.99% (inactive)

row,Compound,inhibition
1,O=C(NCc1cccs1)c1ccc2c(c1)ncn2C1CCCC1,0.35% (inactive)
2,Cc1ccc(OCCOc2cccc(/C=N/NC(N)=O)c2)cc1,0.53% (inactive)
3,COc1ccccc1C(=O)N1C(CC(=O)Nc2ccccc2C)C(=O)NC2CCCCC21 (configuration not stated),-0.35% (inactive)
4,COc1ccc(NCc2nnc(SCc3ccccc3)n2-c2ccc(OC)cc2)cc1,0.16% (inactive)
5,CCCCCCCCNS(=O)(=O)/C=C/c1cc(C)ccc1CNC(=O)OC(C)(C)C,-1.91% (inactive)
6,Cc1ccc2nc(-c3ccccc3)c(CC3CCCCC3)n2c1,3.67% (active)
7,Cn1c(SCC(=O)NC2CCCCC2)nnc1-c1cc2ccccc2o1,-0.14% (inactive)
8,O=C(Nc1nnc(-c2ccccc2F)s1)c1ccccc1F,0.85% (inactive)
9,C/C(=N/NC(=S)Nc1ccccc1)c1ccc2c(c1)OCO2,0.83% (inactive)
10,CC1CCN(c2ccc(-c3ccc(NC(=O)c4ccco4)cc3)nn2)CC1,2.92% (inactive)
11,Cc1cccc(NC(=S)N2CCC(C(=O)c3ccc(F)cc3)CC2)c1,0.4% (inactive)
12,COc1ccc(C(=O)CSc2nnc(-c3cnccn3)n2-c2ccc(C)cc2)cc1,0.38% (inactive)
13,CCOc1ccc2nc(C(=O)N3CCCC(C)C3)sc2c1 (configuration not stated),4.1% (active)
14,COc1cc(NC(=O)C2CCCN(S(=O)(=O)c3ccc(C(C)(C)C)cc3)C2)cc(OC)c1 (configuration not stated),0.97% (inactive)
15,COc1cc(C=C(OC(C)=O)c2ccc3c(c2)OCO3)cc(OC)c1OC,-1.67% (inactive)
16,O=c1c2ccccc2nc2n1C(CSc1ccc(Cl)cc1)CN2 (configuration not stated),0.41% (inactive)
17,Cc1cc(OCc2cc(C(=O)NCc3cc(C(C)C)no3)no2)cc(C)c1Cl,7.8% (active)
18,O=c1c2c(nc3n1CCCCC3)sc1c(O)cccc12,4.81% (active)
19,O=S(=O)(c1ccccc1)N1CCC(c2nc3ccccc3o2)CC1,-0.48% (inactive)
20,C#CCN([C@H](C(=O)OC)C(C)CC)S(=O)(=O)c1ccccc1Br (some centres not stated),-0.34% (inactive)
21,CSc1ccccc1NC(=O)c1cc(Cl)sc1Cl,-0.22% (inactive)
22,COC(=O)[C@H](C(C)C)N(CCCc1cn(Cc2ccccc2)nn1)S(=O)(=O)c1ccc(F)cc1Br,-1.67% (inactive)
23,CNCC(O)c1ccc(O)c(O)c1 (configuration not stated),5.84% (active)

row,Compound,inhibition
1,Cc1nc2ccc(S(=O)(=O)N(C)CC(=O)NC(C)c3ccccc3)cc2s1 (configuration not stated),-0.1% (inactive)
2,O=C(NCCc1c[nH]c2ccccc12)c1cc2ccccc2oc1=O,6.37% (active)
3,C=CCN=C1NC(c2ccccc2)C(C(=O)OC)=C(C)N1Cc1ccc(C(F)(F)F)cc1 (configuration not stated),-0.62% (inactive)
4,CCOC(=O)[C@]12CCCCC/C=C\1N(Cc1ccc(OC)cc1)C(=O)[C@H]2CC(=O)NCCCN1CCCC1=O,0.28% (inactive)
5,COc1ccc(-c2c(NC(=O)c3ccco3)oc3ccc(Cl)cc3c2=O)cc1,-0.46% (inactive)
6,O=C(N/N=C\C1CC=CCC1)c1ccc(Br)o1 (configuration not stated),8.53% (active)
7,Cc1ccc(S(=O)(=O)N2CCN(C(=O)COC(=O)CNC(=O)c3ccc(C(C)(C)C)cc3)CC2)c(C)c1,-0.26% (inactive)
8,CCOCCCNC(=O)c1cc2c(=O)n3ccccc3nc2s1,0.63% (inactive)
9,CCOc1cccc(/C=C/c2ccc3ccccc3n2)c1OC(C)=O,5.71% (active)
10,N#Cc1ccccc1OC[C@@H](O)CN1CCC(C(O)(c2ccccc2)c2ccccc2)CC1,-0.84% (inactive)
11,Nn1c(SCC(=O)N2c3ccccc3Sc3ccccc32)nnc1-c1n[nH]c2c1CCC2,-0.89% (inactive)
12,CC(=O)c1ccc(NC(=O)c2cc(-c3cccs3)on2)cc1,0.84% (inactive)
13,CC(C)(C)n1nc(C2CC2)c(Br)c1NC(=O)c1ccccc1F,-1.59% (inactive)
14,O=C(OC12CCCN(C1)/C(=C/c1cccnc1)C2)C1CCCC1 (configuration not stated),-1.73% (inactive)
15,COC(=O)C1C(=O)c2c([nH]c(C(=O)OCCSC)c2C)CC1C (configuration not stated),5.6% (active)
16,CC1CCCN(c2cccc3c2S(=O)(=O)N(Cc2ccc(F)cc2)[C@@H](C)[C@H](c2ccccc2)O3)C1 (some centres not stated),1.64% (inactive)
17,CC(=O)C1(C(=O)Nc2nccs2)CC(c2ccccc2C(F)(F)F)=NO1 (configuration not stated),-0.45% (inactive)
18,CCOC(=O)c1oc2c(CN3CCN(CCO)CC3)c(O)c(CC)cc2c(=O)c1-c1nc2ccccc2s1,0% (inactive)
19,CC(=O)c1nn(-c2ccc(C)cc2)cc1C(=O)c1cccc(Br)c1,-0.24% (inactive)
20,O=C(CNS(=O)(=O)c1ccccc1F)N1CCN(c2ccccn2)CC1,-0.44% (inactive)
21,C=CCN1C(=O)[C@@H](CC(=O)NCC2CCCCC2)[C@]2(C(=O)OC)CCCCC=C12,0.53% (inactive)
22,Cc1ccc(C(=O)N2CCN(C3CCCCC3)CC2)s1,0.45% (inactive)
23,CN1[C@H](Cc2ccccc2)COc2cccc(N3CCSCC3)c2S1(=O)=O,-1% (inactive)
